In PubChem BioAssay (NCATS):
Inconclusive results are not listed. Active and inactive are the calls of the source. The call rests on the fitted dose curve; in most records, active means well fitted inhibition curve with a large enough effect; inconclusive means small, poorly fitted or top-dose-only effect; inactive means flat fitted curve, though single readings scatter.

The compounds below were run against Calcium and integrin-binding protein 1 (Homo sapiens) (UniProt Q99828) (assay: Primary qHTS for Identification of Calcium Integrin Binding Protein 1 (CIB1) Competitor (AID 1508620; further: top concentration of the series differs between compounds)). Settings: CIB1-GST / FITC-alphaIIb peptide fluorescence polarization; series mostly up to 114 µM; activity change, negative = inhibition: at the top concentration.
Chain of Calcium and integrin-binding protein 1 (Homo sapiens) (Q99828 whole entry, looked up): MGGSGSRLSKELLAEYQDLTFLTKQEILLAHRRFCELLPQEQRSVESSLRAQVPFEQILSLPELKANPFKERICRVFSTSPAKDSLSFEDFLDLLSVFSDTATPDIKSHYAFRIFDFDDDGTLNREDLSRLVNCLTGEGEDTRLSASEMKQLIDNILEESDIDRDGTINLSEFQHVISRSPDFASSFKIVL
Outline: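 Fluorescence polarization competition: GST-tagged CIB1 (1 uM final) preincubated with compound 15 min at room temperature, then FITC-labelled alphaIIb peptide (100 nM final) added. After 15 min at room temperature, polarization read at Ex 480/Em 540.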
On the % scale 0 is the no-effect control and ±100 the full control effect.

SMILES | activity change, negative = inhibition
C=C1CCCC2(C)CCC(C(C)(C)OC3OC(C)C(O)C(O)C3OC(=O)/C(C)=C\C)CC12 (stereo not drawn) | -15.8% [at 57.7 µM] (inactive)
O=c1cc(N2CCOCC2)nc2c3ccccc3ccn12 | 2.43% (inactive)
CC1=C(C(=O)Nc2cc(Cl)ccc2Cl)C(c2ccco2)C2=C(CCCC2=O)N1 (stereo not drawn) | 1.52% (inactive)
